mIDH1 inhibitor: human IDH1 R132H inhibition; 390,000 tested, 0.093% active; Potency, µM (titrated, usually from 76.6 µM), for the others: at the top dose activity change, negative = inhibition, most hits filed as inhibitors; O75874; IDH1-R132H enzyme, NADPH consumption, diaphorase/resazurin fluorescence; further: on the % scale 0 is the no-effect control and ±100 the full control effect; nearly all actives have a fitted effect of over 65% in size
Target sequence (O75874 whole entry R132H, stated change not applied): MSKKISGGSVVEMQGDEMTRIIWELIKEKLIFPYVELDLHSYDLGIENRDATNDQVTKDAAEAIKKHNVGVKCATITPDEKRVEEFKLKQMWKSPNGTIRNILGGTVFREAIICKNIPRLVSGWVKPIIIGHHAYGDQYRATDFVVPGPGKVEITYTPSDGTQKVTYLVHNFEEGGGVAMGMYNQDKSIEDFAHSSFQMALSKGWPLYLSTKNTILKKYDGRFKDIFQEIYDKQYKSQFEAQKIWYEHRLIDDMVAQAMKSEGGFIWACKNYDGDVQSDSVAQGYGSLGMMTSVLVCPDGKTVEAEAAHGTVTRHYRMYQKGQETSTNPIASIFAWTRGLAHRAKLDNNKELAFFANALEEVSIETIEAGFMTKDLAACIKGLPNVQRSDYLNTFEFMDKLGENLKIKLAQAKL
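IDH1-R132H (0.5 ug/mL dispensed) in pH 7.5 Tris buffer was preincubated 30 min with compound, then given a substrate mix of 0.016 mM NADPH and 2 mM alpha-KG for 80 min at room temperature; remaining NADPH was read by diaphorase/resazurin fluorescence.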
rTrxR1 inhibitor: blocks rat thioredoxin reductase 1; 390,000 tested, 1% active; recombinant rTrxR1, NADPH fluorescence consumption, selenite substrate; Potency, µM (doses to about 114 µM), for inactives: at the highest dose activity change, negative = inhibition, usual class: inhibitors; further: on the % scale 0 is the no-effect control and ±100 the full control effect; nearly all actives have a fitted effect of over 65% in size
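Rat TrxR1 (90 nM in the dispensed reagent) was pre-reduced with 400 uM NADPH for 5 min at room temperature, then incubated with compound for 15 min. After 400 uM selenite was added, NADPH fluorescence (Ex 340/Em 450 nm) was followed for 8 min.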
Mito fusion yeast: inhibitors of mitochondrial division or activators of mitochondrial fusion; Potency, µM (series often up to 46.1 µM), without a hit: top-dose growth rescue (activation), usual class: activators; 320,000 tested, 0.23% active; AID 485298; S. cerevisiae fusion-defective mutant growth rescue, CellTiterGlo 48 h; further: % of control where 0% means no effect; nearly all actives have a fitted effect of over 45% in size
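Read-out: ATP-based luminescence (CellTiterGlo, 10 min ambient) reporting growth of fusion-defective ts yeast after 48 hours at 37C on glycerol/ethanol YPEG medium in the presence of compound.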
Nrf2 block: inhibitors of Nrf2 signaling. 360,000 tested, 2.1% active. Potency, µM (doses to about 46 µM), inactives show at the highest dose activity change, negative = inhibition, usual class: inhibitors. A549 ARE-Fluc reporter, luciferase luminescence, 18-24 h; further: on the % scale 0 is the no-effect control and ±100 the full control effect; nearly all actives have a fitted effect of over 60% in size
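In this cell-based qHTS, ARE-driven firefly luciferase in A549 cells reports Nrf2 activity; the luminescent signal after BugLite lysis is the measured value, with a prior CellTiter-Fluor read for cell health.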
TrxR1 substrate: substrates of rat thioredoxin reductase 1. purified TrxR1 substrate turnover, NADPH consumption readout. AID 588456. 390,000 tested, 0.01% active. Potency, µM (titrated, usually from 114 µM), for inactives: top-dose activity change, negative = substrate turnover. O89049; further: on the % scale 0 is the no-effect control and ±100 the full control effect; nearly all actives have a fitted effect of over 50% in size
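Rat TrxR1, dispensed at 90 nM, was prereduced with 400 uM NADPH (final) for 5 min at ~22 deg C, then incubated with compound 15 min before 400 uM selenite. A first-read NADPH fluorescence drop versus no-compound background flagged substrates.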
A549 viability: kills or reduces viability of A549 cells in Nrf2 counter-screen | A549 ARE-Fluc cells, CellTiter-Fluor viability, 18-24 h | Potency, µM (top dose mostly 46 µM), inactives show at the highest dose activity change, negative = cytotoxicity, usual class: inhibitors | 390,000 tested, 0.16% active; further: on the % scale 0 is the no-effect control and ±100 the full control effect
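Cytotoxicity counterscreen: CellTiter-Fluor fluorescence was measured in A549 ARE_Fluc cells after 18-24 h of compound exposure in a concentration series. The subsequent BugLite luminescent read reports ARE-luciferase activity.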
* hit, by the source's call; ? = inconclusive; . = no result given; [ ] = another dose, or the depositor's remark. An excerpt weighted towards active compounds, which were near 3.1% of everything screened. The call rests on the fitted dose curve; in most records, active means well fitted curve in the direction sought with a large enough effect; inconclusive means small, poorly fitted or top-dose-only effect, or another doubt; inactive means no such curve, though single readings can be large; an effect the other way counts as inactive or inconclusive. Potency means the concentration at half of the fitted maximal effect.

SMILES	mIDH1 inhibitor	rTrxR1 inhibitor	Mito fusion yeast	Nrf2 block	TrxR1 substrate	A549 viability
COc1ccc(C(=O)N(Cc2ccco2)Cc2ccco2)cc1	11%	12%	.	-6%	4%	-1%
CC(C)(C)c1cccc(S(=O)(=O)N2CCN(c3nc(-c4cccs4)nc4ccccc34)CC2)c1	.	16%	.	-2%	-2%	3%
N=c1nc2n(cc1F)C1OC(CO)C(O)C1O2 (centres undefined)	-7%	10%[11.4 µM]	.	0.13µM*	6%[11.4 µM]	?
Cc1cccc(N2CCn3c2nc2c3c(=O)n(C/C=C/c3ccccc3)c(=O)n2C)c1	-14%	16%	.	11%	4%[11.4 µM]	7%
COc1ccc(C(C(=O)NC2CCCCC2)N(Cc2cccs2)C(=O)Cc2c[nH]c3ccccc23)cc1OC (centres undefined)	-2%	9%[57.1 µM]	-6%	23µM*	1%[57.1 µM]	?
Cn1nnnc1Sc1ncnc2scc(-c3ccc[nH]3)c12	.	50µM*	2%	?	-2%	?
CC(=O)Nc1cccc(S(=O)(=O)N2CCCN(S(=O)(=O)c3ccc4c(c3)OCCO4)CC2)c1	.	.	.	15µM*	.	-12%
COc1ccc(CCNC(=O)c2nc(SCc3ccccc3F)ncc2Cl)cc1OC	-9%	9%	.	16µM*	-4%	-12%
O=C(Cc1cccc2ccccc12)NO	.	17%	.	.	5%	.
CCCCC1=CC2=C(c3ccco3)C(=O)C(C)(OC(=O)c3ccc(OC)cc3)C(=O)C2=CN1CCOC (centres undefined)	-15%	?	17%	-8%	-9%	-15%
CC(Oc1ccc(Cl)cc1Cl)c1nc(-c2ccc(NC(=O)c3cccnc3)cc2)no1 (centres undefined)	5%	45%[57.1 µM]	19%	.	1%[57.1 µM]	-13%
O=[N+]([O-])c1ccc(S(=O)(=O)Nc2ccncc2)cc1	11%	9%[57.1 µM]	2%	-12%	5%[57.1 µM]	4%
Cc1ccc(NC(=O)CSc2ncnc3ccccc23)cc1S(=O)(=O)N1CCOCC1	2%	18%	-9%	23µM*	1%	-8%
COC(=O)c1cc(=O)n(Cc2ccco2)c(=Nc2ccc(F)c(Cl)c2)s1	-4%	-10%[57.1 µM]	25%	26µM*	0%[57.1 µM]	?
Cc1ccc(SCc2[nH]nc3c2C2(CCSCC2)C(C#N)=C(N)O3)cc1	-19%	1%	1%	-20%	2%	-4%
Cc1cc(NC(=O)CC2CCCC2)n(-c2nc3ccccc3[nH]2)n1	5%	-13%	13%	26µM*	-14%	?
CCC(=O)C1=C(c2ccc(F)cc2)N(C(=O)CC)n2c(nnc2-c2ccc(OC)cc2)S1	-10%	21%[57.1 µM]	.	.	-1%[57.1 µM]	8%
Cc1ccccc1NC(=S)NC(=O)c1cncc(Br)c1	4%	13µM*	0%	-13%	-11%	-1%
O=C(NC(=S)Nc1ccc(S(=O)(=O)N2CCCC2)cc1)c1cccs1	-1%	20µM*	0%	5%	-7%	0%
Cc1nc2ccc(S(=O)(=O)Nc3cccc(-c4nc5cccnc5s4)c3C)cc2s1	-9%	10%[57.1 µM]	18µM*	23µM*	0%[57.1 µM]	-9%
CCN(CC)S(=O)(=O)c1ccc(Cl)c(C(=O)NC)c1	2%	0%	1%	11%	-6%	-3%
Cc1c(Cl)cccc1NC(=O)N1CCCN(c2nc(-c3ccccc3)ns2)CC1	0%	7%	-10%	21µM*	1%	-2%
CCOC(=O)C1CCCN(C(=O)c2ccc3c(c2)N(Cc2ccccc2)C(=O)c2ccccc2S3(=O)=O)C1 (centres undefined)	.	13%	.	18%	0%	-5%
CC(C)(C)OC(=O)N(CCc1ccccc1)Cc1ccccc1OCc1cccc(NC(=O)C2CC2)c1	6%	38%	.	21µM*	-7%	-11%
Cc1cccc(N=c2c([N+](=O)[O-])nn(-c3ccc(Cl)cc3)n2O)c1	6%	11%	-2%	11%	4%	1%
Cc1ccc(/C=C/C(=O)OCC(=O)N(CC(C)C)c2c(N)n(Cc3ccccc3)c(=O)[nH]c2=O)o1	-6%	-2%	-3%	14%	2%	0%
CN(c1ncnc2c1c(-c1ccccc1)cn2-c1cccc(Cl)c1)C1CCCCC1	9%	15%[57.1 µM]	.	.	-1%[57.1 µM]	16%

Screening data (PubChem)
